Most compounds without a hit are left out; they make up all but 21% or so of the library.
FBPA Giardia inh: blocks Giardia fructose-bisphosphate aldolase activity; A8B2U2; purified Giardia FBPA; Potency, µM (series often up to 59.6 µM), inactives show top-dose activity, negative = inhibition, actives largely listed as inhibitors; hit rate 0.71% among 290,000; further: potency means the concentration at half of the fitted maximal effect; on the % scale 0 is the no-effect control and ±100 the full control effect; nearly all actives have a fitted effect of over 55% in size
Target sequence (A8B2U2 whole entry, looked up): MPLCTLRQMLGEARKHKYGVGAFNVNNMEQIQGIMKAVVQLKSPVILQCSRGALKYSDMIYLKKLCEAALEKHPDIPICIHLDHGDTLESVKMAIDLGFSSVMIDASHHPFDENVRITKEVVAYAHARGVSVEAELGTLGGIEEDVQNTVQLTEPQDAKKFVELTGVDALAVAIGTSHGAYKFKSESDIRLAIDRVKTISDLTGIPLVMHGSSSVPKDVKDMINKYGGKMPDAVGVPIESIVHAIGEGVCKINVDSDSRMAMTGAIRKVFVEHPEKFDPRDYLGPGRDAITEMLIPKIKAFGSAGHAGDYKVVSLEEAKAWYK
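40 nM FBPA preincubated 10 min at RT with compound (up to 57.5 uM final), then substrate plus GAPDH/TPI/NAD/arsenate coupling and diaphorase/resazurin added. Fluorescence read after 20 min at RT, 525/598 nm.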
NS1 function inh: inhibitors of influenza NS1 protein function; Potency, µM (doses to about 46.1 µM), inactives show top-dose activity, positive = more growth; hit rate 0.4% among 270,000; calls by dose curve; further: potency means the concentration at half of the fitted maximal effect; actives are rising curves; nearly all actives have a fitted effect of over 50% in size
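Recovery from NS1-induced slow growth read by OD600 in budding yeast switched to galactose assay medium (pH 6.0, -URA) at 1:100 dilution. Compound 23 nl per well; the matching strain lacking NS1 serves as control.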
Pf growth 96h: inhibits malaria parasite growth, 96 h. P. falciparum luciferase reporter growth, 96 h. Potency, µM (titrated, usually from 28.7 µM), without a hit: at the top dose activity change, negative = inhibition, most hits filed as inhibitors. hit rate 6.9% among 320,000; further: potency means the concentration at half of the fitted maximal effect; on the % scale 0 is the no-effect control and ±100 the full control effect
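Luminescence readout: decreased luciferase signal marks inhibited growth of reporter-expressing P. falciparum in infected red cells (2% hematocrit, 0.05% parasitemia final), exposed to compound two generations (96 h, 37 C, 5% CO2).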
Pf growth 48h: P. falciparum growth inhibition at 48 hours (one generation); AID 504832; Potency, µM (highest dose often 28.7 µM), for inactives: at the top dose activity change, negative = inhibition, most hits filed as inhibitors; hit rate 5.9% among 310,000; P. falciparum luciferase growth in erythrocytes, 48 h; further: potency means the concentration at half of the fitted maximal effect; on the % scale 0 is the no-effect control and ±100 the full control effect
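Compounds are pin-transferred into medium, infected erythrocytes (2% hematocrit, 0.1% parasitemia final) are added, and plates sit one parasite generation at 37 C in 5% CO2. Detection reagent is then added and luminescence measured.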
CHX counter: affects cycloheximide protein synthesis inhibition readout, counter-screen. max response, %. cell reporter, cycloheximide protein synthesis inhibition counterscreen. hit rate 12% among 300,000; in the data active means max response mostly above about 13%, no sharp cut-off; inactive means mostly below about 14%; further: read at 38.3 µM for the half of the compounds with a filed dose; 0% is about no effect
Shiga inhibitor: blocks Shiga toxin action in Vero cells; Vero cells, Shiga toxin protein synthesis inhibition reporter; inhibition, % at 38.7 µM; hit rate 9.2% among 290,000; in the data active means inhibition mostly above about 28%, no sharp cut-off; inactive means mostly below about 43%; further: 0% is about no effect
An asterisk follows results filed as active; u = inconclusive; x = no result shown; [ ] = dose if it differs, or a comment. Unless noted, the call rests on the fitted dose curve; in most records, active means well fitted curve in the direction sought with a large enough effect; inconclusive means small, poorly fitted or top-dose-only effect, or another doubt; inactive means no such curve, though single readings can be large; an effect the other way counts as inactive or inconclusive.

SMILES | FBPA Giardia inh | NS1 function inh | Pf growth 96h | Pf growth 48h | CHX counter | Shiga inhibitor
Cc1cccc(N(Cc2ccccc2)C(=O)c2cccc(S(=O)(=O)N3CC(C)OC(C)C3)c2)c1 (stereo not given) | x | x | u | 13µM* | x | x
CCOc1ccc(-c2nc(S(=O)(=O)c3ccccc3)c(N3CCC(C(N)=O)CC3)o2)cc1 | x | -3% | 15µM* | u | -1 | -5
O=C(COC(=O)C1CCC1)NCc1ccccc1 | x | x | -8% | -2% | x | x
COc1ccccc1C(=O)Nc1ccc(C(=O)N2CCCCC2)cc1 | -3% | -5% | 6% | -25% | 13* | -1
COCCCNC(=O)Cn1nc(-c2cccc(OC)c2)ccc1=O | 10% | 7% | 10µM* | 8% | 1 | -12
CCOc1ccc(CNC(=O)C(C)n2nc(C)c3c(C)n(-c4ccccc4)nc3c2=O)cc1 (stereo not given) | 7% | 16% | -6% | u | 1 | -3
COc1ccc2[nH]c3c(c2c1)CCN1C(=O)N([C@@H](C)C(=O)NC2CCN(Cc4ccccc4)CC2)C(=O)[C@]31C | -13% | 0% | u | u | -4 | 7
COc1ccc(Oc2ccc(N/C=C3/CCCC3=O)cc2)cc1 | -15% | 17% | 75% | u | 13 | -26
CCCC(=O)Nc1cccc(-c2nc3cc(C)c(C)cc3o2)c1 | 6% | -9% | 370% | 256% | 39* | 84*
COc1cc(C(=O)NNC(=S)Nc2ccc(S(N)(=O)=O)cc2)cc(OC)c1OC | 3% | 5% | 4% | 4% | -7 | -8
COc1ccc(C(O)c2ncc(C(F)(F)F)cc2Cl)cc1 (stereo not given) | 3% | 0% | 6% | -5% | 6 | -4
Cc1cc(-c2nn3c(-c4ccccc4)nnc3s2)c2ccccc2n1 | 13% | -33% | 26% | u | 1 | -2
CC1Oc2ccccc2N(Cc2ccccc2Cl)C1=O (stereo not given) | 1% | -11% | 12µM* | u | -2 | 3
COc1ccc(-c2nc(C#N)c(NCc3ccco3)o2)cc1 | -9% | -3% | 39% | 110% | 28* | 73*
CCN(CC)CCCNC(=O)c1ccc(OCC(=O)Nc2ccccc2C(F)(F)F)c(OC)c1 | -2% | 5% | 19µM* | u | 5 | -5
CC(C)c1ccccc1NC(=O)CN1C(=O)c2ccccc2C1=O | 13% | 1% | -8% | 27% | -2 | -6
CCCOc1cccc(-c2nn(-c3ccccc3)cc2/C=C(\C#N)C(=O)NCCCn2ccnc2)c1 | 10% | 18% | 10µM* | 2.1µM* | -4 | -2
C=CCn1c(NCc2ccc(OC)cc2O)nc2ccccc21 | 9% | 0% | 2.9µM* | u | 33* | 23*
CCCCN1CC(O)C(O)C(O)C1CO (stereo not given) | x | x | u | 3% | x | x
c1ccc(CC2CCN(c3ncnc4sccc34)CC2)cc1 | -1% | x | 23% | 13% | 13* | 41
Cc1ccc(OCC(=O)Oc2c(C)cccc2C)cc1C | -4% | -36% | 146% | 0% | 4 | 44
O=C(N/N=C/c1c[nH]c2ccccc12)c1ccc(Cl)cc1 | 3% | -7% | u | 40% | 34* | 72*
O=C(Nc1ccncc1)Nc1ccc(F)c(Cl)c1 | 2% | 3% | 20% | 3.3µM* | 15 | 30
COc1cccc(N=Cc2c(O)n(Cc3ccco3)c(=O)[nH]c2=O)c1 | -5% | 2% | -13% | -27% | -1 | -3
Cc1cccc(C2c3[nH]c4ccccc4c3CCN2C(=O)Cc2nc(-c3ccccc3)n[nH]2)n1 (stereo not given) | -10% | 12% | 17% | 12µM* | -2 | -11
SMILES | FBPA Giardia inh | NS1 function inh | Pf growth 96h | Pf growth 48h | CHX counter | Shiga inhibitor
COc1ccc(OCc2cc(C(=O)NCCc3ccccc3)no2)c(Cl)c1 | 2% | -11% | u | 20% | -4 | -5
Cc1ccc2nc(-c3ccncc3)[nH]c2c1 | -1% | -18% | 16% | 175% | 47* | 83*
CCOc1ccccc1C(=O)N/N=C/c1coc2ccc(C)cc2c1=O | x | -1% | -7% | -3% | -2 | -10
Cc1ccc(NC(=O)CN(C)C(=O)CNC(=O)c2ccc3c(c2)OCO3)cc1 | x | x | 52% | 1% | x | x
CCCCC(CC)COC(=O)CC(C(=O)OCC(CC)CCCC)S(=O)(=O)O (stereo not given) | 19% | x | -2% | -4% | -6 | -7
CC1Oc2ccccc2N(CC(=O)c2ccccc2)C1=O (stereo not given) | -12% | u | u | -35% | 23* | 27
COc1ccc(C(=O)N[C@H](C(=O)Nc2nc3ccccc3[nH]2)C(C)C)cc1 | -5% | x | 66% | 78% | 37* | 76*
Cc1cccc(NC(=O)Nc2ccccn2)c1C | 2% | 0% | 79% | 89% | 11 | 47
COc1cccc(NC(=S)N2CCC(c3ccc(C)cc3)C2)c1 (stereo not given) | 8% | 0% | 12% | 18% | 30* | 82*
Fc1ccc(-n2nnc(-c3ccccc3Cl)n2)cc1 | -18% | 16% | u | 16% | 2 | -9
COc1ccc(-c2cc(=O)c3ccccc3o2)cc1 | -2% | -40% | u | 89% | 19* | 52*
NC(=O)c1c(NC(=O)c2cnccn2)sc2c1CCCC2 | -2% | x | 64% | 106% | 16* | 32
Cc1nc2ccccn2c1C(=O)NNC(=S)Nc1ccccc1 | -2% | 2% | -6% | u | 7 | -1
CCOc1ccc(N(CC(=O)Nc2ccccc2C(=O)N2CCCC2)S(C)(=O)=O)cc1 | 4% | 10% | 21% | -8% | -5 | -11
CCN(CC)S(=O)(=O)c1ccc(OC)c(NS(=O)(=O)Cc2ccccc2)c1 | -8% | 13% | 12µM* | -9% | 1 | -6
COc1ccc(C2=NOC(C(=O)Nc3cccnc3)C2)cc1OC (stereo not given) | -10% | -4% | u | u | 6 | 2
Cn1c(NCc2ccccc2O)nc2ccccc21 | 6% | -6% | x | -2% | 38* | 37
CCN1CCc2c(sc(NC(=O)c3ccc(S(=O)(=O)N4CCOCC4)cc3)c2C(=O)OC)C1 | 6% | -2% | x | u | -5 | 29
CC(C)[C@@H](CC(=O)N[C@@H]1CCCC[C@H]1C(=O)N[C@H](CC(=O)N[C@@H](CCC(=O)O)CC(=O)O)Cc1ccccc1)NC(=O)C[C@H](CO)NC(=O)[C@@H]1CNCC[C@H]1N | -24% | x | x | x | x | x
C[C@@H](CO)[C@H](/C=C/c1ccccc1)CCO[Si](c1ccccc1)(c1ccccc1)C(C)(C)C | 0% | x | x | x | 13 | -3

Screening data as filed in PubChem BioAssay.
